± gives the standard deviation of the averaged measurements. Whole data set: some 25,000 sequences, median “ln(normalized median fluorescence intensity)” near 8.9, cut for the highest 2% near 10. Many of the other results were omitted from the sample, so the highest values are more common in it than they were.
Each sequence was assayed on PfAP2-LT AP2 domain (GST-tagged) (assay: gcPBM binding intensity (ln(normalized median fluorescence intensity)); higher = stronger DNA binding).
Summary of the method: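 Using an Agilent 4 × 180k array, primer-extended double-stranded 36-bp intergenic genomic probes and negative controls were exposed for 1 h to GST-fused P. falciparum DNA-binding domains expressed in E. coli. Binding was carried out in 1× PBS with 1% milk, 0.2 mg/ml BSA, 0.5% salmon testes DNA and 0.03% Triton X-100, and protein was detected with Alexa488 anti-GST antibody and a 488 nm scan. Binding intensity is the highest Masliner-normalised natural-log median intensity across replicate spots of either probe orientation.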
For “ATGCAAACTAAAAGACGTACAGAAAAGTATCATACT [XGTACX_site8766]”, the “gcPBM binding intensity (ln)” value was 9.02 ± 0.42.
In the case of “ACACATATAATAGTTACATGCAAAAATACTTTTATT [TGCATGCA_site785]”, the “gcPBM binding intensity (ln)” value is reported as 9.03 ± 0.47.
With “CTCCATATGAAACACACACACAAATGAAAAAAATAT [CACACA_site3018]” the “gcPBM binding intensity (ln)” value was 9.82 ± 0.4.
“TATAAATATACAAACACACATACAAACATATATATA [CACACA_site1120]” was tested, and the “gcPBM binding intensity (ln)” value was 9.24 ± 0.37.
For “AAAAAAAAAAAAAAAACACACATACACCCAGACACA [CACACA_site5807]”, the “gcPBM binding intensity (ln)” value was 9.71 ± 0.18.
With “AAAAAAAAAAAACATACACACATACATACAGATATA [CACACA_site4681]” the “gcPBM binding intensity (ln)” value was 9.32 ± 0.36.
In the case of “GTTACACCAACAAACACACACACACCGACACCCAAA [CACACA_site5361]”, the “gcPBM binding intensity (ln)” value is reported as 10.1 ± 0.17.
With “TAAGTATAAATATTTACACACATTTGTTTTTTTTTA [CACACA_site7731]” the “gcPBM binding intensity (ln)” value was 8.78 ± 0.4.
For “CATAAATTAAAACACACACACACAAAAAAAAAAAAA [CACACA_site2262]”, the “gcPBM binding intensity (ln)” value was 9.84 ± 0.33.
“GTTACATACATATACACACACATATATATATATATA [CACACA_site901]” was tested, and the “gcPBM binding intensity (ln)” value was 10.2 ± 0.17.
In the case of “ATAATTTTATATAAATGTACATACATTTTTATTATA [XGTACX_site7368]”, the “gcPBM binding intensity (ln)” value is reported as 8.61 ± 0.4.
“ATATTTGCCCAAGATAGTACATATATATATATATAT [XGTACX_site7756]” was tested, and the “gcPBM binding intensity (ln)” value was 9.74 ± 0.2.
With “CACAGACACGGACACACACACATATATAATATATAT [CACACA_site4495]” the “gcPBM binding intensity (ln)” value was 9.87 ± 0.42.
For “CAAGCACAGAAACACACACACACACCGACACAGACA [CACACA_site4359]”, the “gcPBM binding intensity (ln)” value was 10.1 ± 0.15.
“AAAAAAAAAAAAAGTACACACATACAGATAAATATA [CACACA_site5067]” was tested, and the “gcPBM binding intensity (ln)” value was 9.16 ± 0.48.
In the case of “CACATATATACACATACACACACACCCATACACCCA [CACACA_site8505]”, the “gcPBM binding intensity (ln)” value is reported as 10.1 ± 0.25.
With “AATATAAATAAACACACACACATATATATATATATT [CACACA_site2906]” the “gcPBM binding intensity (ln)” value was 9.79 ± 0.21.
With “CACACGCACAGACACACACACACATATAAATATGTA [CACACA_site6300]” the “gcPBM binding intensity (ln)” value was 9.89 ± 0.37.
With “ACAAAAGGGGAATACACACACATATATAAATAAATA [CACACA_site7111]” the “gcPBM binding intensity (ln)” value was 9.59 ± 0.6.
“ACTAAATAAATAAATATAATATATAAATATGTATGT [TGCATGCA_negctrl_site583]” was tested, and the “gcPBM binding intensity (ln)” value was 8.78 ± 0.43.
“TTTGTTTTTAATTTCGCACACACCTTGTGGAAAAAA [CACACA_site577]” was tested, and the “gcPBM binding intensity (ln)” value was 8.98 ± 0.3.
With “AATTAGCTCAAAGGTTGTACAAATATATTTTAATGG [XGTACX_site2352]” the “gcPBM binding intensity (ln)” value was 8.66 ± 0.48.
“CATAGATACATACACGCACACACATATATATATATA [CACACA_site13]” was tested, and the “gcPBM binding intensity (ln)” value was 10.2 ± 0.17.
In the case of “ATTGTATAAAAATGTACATGCAATAAATTTAGTTCT [TGCATGCA_site675]”, the “gcPBM binding intensity (ln)” value is reported as 8.77 ± 0.42.
For “AAAAAAAAAAAACACACACACAAATACAAATACATA [CACACA_site415]”, the “gcPBM binding intensity (ln)” value was 9.99 ± 0.38.
“TTAATTTTTTTTTAAACACACATTTTTTTATTTAAG [CACACA_site2738]” was tested, and the “gcPBM binding intensity (ln)” value was 8.42 ± 0.54.
“TTTATTTATTATTGTTGTACACTTTTTATAAAAAAA [XGTACX_site5114]” was tested, and the “gcPBM binding intensity (ln)” value was 8.57 ± 0.53.
For “AAAAAACAATTTGTGTGTACACATGATACGTTCGAT [XGTACX_site4112]”, the “gcPBM binding intensity (ln)” value was 9.39 ± 0.28.
With “TGCAACAAAATAAACACACACACACTAACACAAAAA [CACACA_site7567]” the “gcPBM binding intensity (ln)” value was 9.98 ± 0.33.
“AATCCACAAAGACACACACACACATATATATATATA [CACACA_site1269]” was tested, and the “gcPBM binding intensity (ln)” value was 10.2 ± 0.23.
With “TAAATAAAAAAACACACACACATATATATATATATA [CACACA_site2269]” the “gcPBM binding intensity (ln)” value was 10.2 ± 0.36.
“AAAAAAAAAAAAAACACACACAACACCCATACCTTA [CACACA_site3621]” was tested, and the “gcPBM binding intensity (ln)” value was 9.79 ± 0.057.
For “TTTGAAATATATTTAGTGCATATATATTGATTATAA [GTGCAC_site9604]”, the “gcPBM binding intensity (ln)” value was 8.39 ± 0.38.
“TATAGATACAGATACACACACACACCGACATATATA [CACACA_site5832]” was tested, and the “gcPBM binding intensity (ln)” value was 10 ± 0.22.
With “TTATATATGTATTAATGTACATAGTTGAGAAAGGTA [XGTACX_site1511]” the “gcPBM binding intensity (ln)” value was 8.78 ± 0.34.
For “AAAGAAGGGAAACACACACACACACCCACAAAAAAA [CACACA_site3766]”, the “gcPBM binding intensity (ln)” value was 10.18 ± 0.099.
For “AAAAAAAAAAAACACACACACACACTAATATATAAA [CACACA_site8302]”, the “gcPBM binding intensity (ln)” value was 10.3 ± 0.35.
In the case of “AGTATACACGAACACACACACACATATATAAATATA [CACACA_site6913]”, the “gcPBM binding intensity (ln)” value is reported as 10.2 ± 0.4.
“TTTAAATATTTTATAGCATGCTACCAATATGTATAT [TGCATGCA_site291]” was tested, and the “gcPBM binding intensity (ln)” value was 8.83 ± 0.52.
“AAAAAAAGATTATACACACACATATATAAACATACA [CACACA_site4553]” was tested, and the “gcPBM binding intensity (ln)” value was 9.54 ± 0.3.
For “TACACATACAGACATACACACATACACATATACACA [CACACA_site6918]”, the “gcPBM binding intensity (ln)” value was 9.85 ± 0.23.
In the case of “AATTAAAAAAAATACACACACACATACCCATATATA [CACACA_site5767]”, the “gcPBM binding intensity (ln)” value is reported as 9.85 ± 0.28.
In the case of “TGCACAGACGGACACACACACAACTAAAAAATAATG [CACACA_site5424]”, the “gcPBM binding intensity (ln)” value is reported as 9.69 ± 0.61.
“AATTTGAAATATGTGGTGCAGTTATATAATATGTTT [GTGCAC_site9885]” was tested, and the “gcPBM binding intensity (ln)” value was 8.87 ± 0.41.
With “GTTTTATAAAAAGGCGCACACATATACATAAATATA [CACACA_site1864]” the “gcPBM binding intensity (ln)” value was 9.37 ± 0.47.
“AAAATTTAATATAATGCACACATAAAAAAAAAATCA [CACACA_site7882]” was tested, and the “gcPBM binding intensity (ln)” value was 8.87 ± 0.42.
With “AAAAAAAGGTAAAATTGTACATACGCACAAAAATAT [XGTACX_site2887]” the “gcPBM binding intensity (ln)” value was 9 ± 0.51.
“GTGCTAAAAGTATATGCACACACATATATATGCACA [CACACA_site8472]” was tested, and the “gcPBM binding intensity (ln)” value was 9.42 ± 0.31.
With “AAAACAAACGGACACACACACATATATATATATATA [CACACA_site5924]” the “gcPBM binding intensity (ln)” value was 10.2 ± 0.44.
With “AAATAAATATATATATGTACATACAAATACACGGTA [XGTACX_site8510]” the “gcPBM binding intensity (ln)” value was 9.09 ± 0.4.
“ATAATAAATGATAGCACACATATGTACATAAATACA [CACACA_site4634]” was tested, and the “gcPBM binding intensity (ln)” value was 9.24 ± 0.31.
In the case of “TATATATAGAAACACACACACAAAAAAAAAAAAAAA [CACACA_site1506]”, the “gcPBM binding intensity (ln)” value is reported as 9.15 ± 0.46.
“ATTTTAACCAATTATTGTACTTGGTTATTCTTTTTT [XGTACX_site7453]” was tested, and the “gcPBM binding intensity (ln)” value was 8.94 ± 0.45.
In the case of “ATATATATATATATATGTACATATATATATAATTTT [XGTACX_site4146]”, the “gcPBM binding intensity (ln)” value is reported as 9.34 ± 0.54.
For “GTATTATAGTATAATACACACCCAAATATTAAAAAG [CACACA_site7404]”, the “gcPBM binding intensity (ln)” value was 9.02 ± 0.41.
For “ATGAGTTACATGGGAAAAATATATATATATATATAT [CACACA_negctrl_site579]”, the “gcPBM binding intensity (ln)” value was 9.8 ± 0.23.
In the case of “TAATATGCATAAAATTGTACAAACTTACATATAATA [XGTACX_site2752]”, the “gcPBM binding intensity (ln)” value is reported as 8.92 ± 0.45.

Source: the supplement of paper PMC11417369
